# Reference: the supplement of paper PMC10037445
# Over roughly 2,900 compounds, “NF-kB SEAP reporter activity, fold change vs agonist alone” has its median near 0.99; the highest 2% begin near 2.6. Many of the other results were omitted from the sample, so the highest values are more common in it than they were.
# Experiments:
# RAW-Dual [1] = test: NF-kB SEAP reporter activity, fold change vs agonist alone; higher = enhanced NF-kB activity
# Summary of the method: (§1)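 Supernatant from RAW-Dual macrophages was read after 20 hours for IRF by QuantiLuc luminescence and for NF-κB by QuantiBlue absorbance at 620 nm. The cells (50,000 cells/well in DMEM, 384-well plates, 37 °C, 5% CO2) had received 50 nL of library stock by pin tool and, 1 h later, a PRR agonist. Reporter activity is expressed relative to agonist-alone wells as fold change, and wells were flagged cytotoxic if IncuCyte confluency was under 70% of agonist controls in both mask sets.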
# RAW-Dual [2] = test: NF-kB SEAP reporter activity, fold change vs agonist alone; cytotoxicity flag (confluency mask): cytotoxic (confluency <70% of control); higher = enhanced NF-kB activity
# Summary of the method: as §1
# RAW-Dual [3] = test: NF-kB SEAP reporter activity, fold change vs agonist alone; cytotoxicity flag (confluency mask): not cytotoxic; higher = enhanced NF-kB activity
# Summary of the method: as §1
# [4] = library stock concentration (final ~1000-fold dilution): 10 mM, cytotoxicity flag (confluency mask): cytotoxic (confluency <70% of control), agonist: Imiquimod (TLR7) […]
# [5] = library stock concentration (final ~1000-fold dilution): 10 mM, cytotoxicity flag (confluency mask): cytotoxic (confluency <70% of control), agonist: MPLA (TLR4) […]
# [6] = agonist: ODN 1826 (TLR9) 0.5 ug/mL
# [7] = agonist: Pam2CSK4 (TLR2/6) 0.1 ug/mL
# [8] = agonist: Pam3CSK4 (TLR2/1) 0.1 ug/mL
# [9] = library stock concentration (final ~1000-fold dilution): 10 mM, cytotoxicity flag (confluency mask): not cytotoxic, agonist: Imiquimod (TLR7) […]
# [10] = library stock concentration (final ~1000-fold dilution): 10 mM, cytotoxicity flag (confluency mask): not cytotoxic, agonist: MPLA (TLR4) […]
smiles,measurement,setting,value
Cc1[nH]c(/C=C2\C(=O)Nc3ccc(S(=O)(=O)Cc4c(Cl)cccc4Cl)cc32)c(C)c1C(=O)N1CCCC1CN1CCCC1 (stereo not drawn),NF-kB SEAP reporter activity,RAW-Dual [1]; [4],2.04
same,NF-kB SEAP reporter activity,RAW-Dual [1]; [5],1.3
Cc1[nH]c(/C=C2\C(=O)Nc3ccc(S(=O)(=O)Cc4c(Cl)cccc4Cl)cc32)c(C)c1C(=O)N1CCCC1CN1CCCC1 (stereo not drawn) (library stock concentration (final ~1000-fold dilution): 10 mM),NF-kB SEAP reporter activity,RAW-Dual [2]; agonist: LPS (TLR4) 0.1 ug/mL,0.658
same,NF-kB SEAP reporter activity,RAW-Dual [2]; [6],1.39
same,NF-kB SEAP reporter activity,RAW-Dual [2]; [7],0.551
same,NF-kB SEAP reporter activity,RAW-Dual [2]; [8],0.886
CC(C)Oc1ccc(C(=O)NC(CNC(=O)CN(C)C)Cc2ccc(-c3cn4cccc(C(C)O)c4n3)cc2)cc1Cl (stereo not drawn) (library stock concentration (final ~1000-fold dilution): 10 mM),NF-kB SEAP reporter activity,RAW-Dual [3]; agonist: LPS (TLR4) 0.1 ug/mL,0.934
same,NF-kB SEAP reporter activity,RAW-Dual [3]; [6],0.199
same,NF-kB SEAP reporter activity,RAW-Dual [3]; [7],1.02
same,NF-kB SEAP reporter activity,RAW-Dual [3]; [8],1.03
CC(C)Oc1ccc(C(=O)NC(CNC(=O)CN(C)C)Cc2ccc(-c3cn4cccc(C(C)O)c4n3)cc2)cc1Cl (stereo not drawn),NF-kB SEAP reporter activity,RAW-Dual [1]; [9],1.37
same,NF-kB SEAP reporter activity,RAW-Dual [1]; [10],1.39
Nc1ncnc2c1c(I)cn2C1OC(CO)C(O)C1O (stereo not drawn) (library stock concentration (final ~1000-fold dilution): 10 mM),NF-kB SEAP reporter activity,RAW-Dual [2]; agonist: LPS (TLR4) 0.1 ug/mL,0.213
same,NF-kB SEAP reporter activity,RAW-Dual [2]; [6],0.195
same,NF-kB SEAP reporter activity,RAW-Dual [2]; [7],0.0844
same,NF-kB SEAP reporter activity,RAW-Dual [2]; [8],0.123
Nc1ncnc2c1c(I)cn2C1OC(CO)C(O)C1O (stereo not drawn),NF-kB SEAP reporter activity,RAW-Dual [1]; [4],0.145
same,NF-kB SEAP reporter activity,RAW-Dual [1]; [5],0.26
C=C1CCC(O)CC1=CC=C1CCCC2(C)C1CCC2C(C)CCCC(C)C (stereo not drawn),NF-kB SEAP reporter activity,"RAW-Dual [1]; library stock concentration (final ~1000-fold dilution): 1 mM, cytotoxicity flag (confluency mask): not cytotoxic, agonist: Imiquimod (TLR7) […]",1.17
same,NF-kB SEAP reporter activity,"RAW-Dual [1]; library stock concentration (final ~1000-fold dilution): 1 mM, cytotoxicity flag (confluency mask): not cytotoxic, agonist: MPLA (TLR4) […]",0.651
C=C1CCC(O)CC1=CC=C1CCCC2(C)C1CCC2C(C)CCCC(C)C (stereo not drawn) (library stock concentration (final ~1000-fold dilution): 1 mM),NF-kB SEAP reporter activity,RAW-Dual [3]; agonist: LPS (TLR4) 0.1 ug/mL,0.593
same,NF-kB SEAP reporter activity,RAW-Dual [3]; [6],1.12
same,NF-kB SEAP reporter activity,RAW-Dual [3]; [7],1.12
same,NF-kB SEAP reporter activity,RAW-Dual [3]; [8],1.27
O=C(O)CCN1C(=O)C(=Cc2ccc(-c3ccc([N+](=O)[O-])cc3)o2)SC1=S (library stock concentration (final ~1000-fold dilution): 10 mM),NF-kB SEAP reporter activity,RAW-Dual [3]; agonist: LPS (TLR4) 0.1 ug/mL,0.807
same,NF-kB SEAP reporter activity,RAW-Dual [3]; [6],0.649
same,NF-kB SEAP reporter activity,RAW-Dual [3]; [7],0.104
same,NF-kB SEAP reporter activity,RAW-Dual [3]; [8],0.296
O=C(O)CCN1C(=O)C(=Cc2ccc(-c3ccc([N+](=O)[O-])cc3)o2)SC1=S,NF-kB SEAP reporter activity,RAW-Dual [1]; [9],0.675
same,NF-kB SEAP reporter activity,RAW-Dual [1]; [10],0.731
COc1ccc(-c2ccc3c(N4CCOCC4)nc(N4CC(C)OC(C)C4)nc3n2)cc1CO (stereo not drawn) (library stock concentration (final ~1000-fold dilution): 10 mM),NF-kB SEAP reporter activity,RAW-Dual [3]; agonist: LPS (TLR4) 0.1 ug/mL,0.793
same,NF-kB SEAP reporter activity,RAW-Dual [3]; [6],0.836
same,NF-kB SEAP reporter activity,RAW-Dual [3]; [7],0.365
same,NF-kB SEAP reporter activity,RAW-Dual [3]; [8],0.707
COc1ccc(-c2ccc3c(N4CCOCC4)nc(N4CC(C)OC(C)C4)nc3n2)cc1CO (stereo not drawn),NF-kB SEAP reporter activity,RAW-Dual [1]; [9],0.91
same,NF-kB SEAP reporter activity,RAW-Dual [1]; [10],0.935
CCc1nn(CCCN2CCN(c3cccc(Cl)c3)CC2)c(=O)n1CCOc1ccccc1.Cl (library stock concentration (final ~1000-fold dilution): 10 mM),NF-kB SEAP reporter activity,RAW-Dual [3]; agonist: LPS (TLR4) 0.1 ug/mL,0.981
same,NF-kB SEAP reporter activity,RAW-Dual [3]; [6],0.799
same,NF-kB SEAP reporter activity,RAW-Dual [3]; [7],0.822
same,NF-kB SEAP reporter activity,RAW-Dual [3]; [8],0.646
Cl.O=c1n(CCCN2CCN(c3cccc(Cl)c3)CC2)nc2ccccn12,NF-kB SEAP reporter activity,"RAW-Dual [1]; library stock concentration (final ~1000-fold dilution): 2 mM, cytotoxicity flag (confluency mask): not cytotoxic, agonist: Imiquimod (TLR7) […]",1.05
same,NF-kB SEAP reporter activity,"RAW-Dual [1]; library stock concentration (final ~1000-fold dilution): 2 mM, cytotoxicity flag (confluency mask): not cytotoxic, agonist: MPLA (TLR4) […]",1.08
O=c1n(CCCN2CCN(c3cccc(Cl)c3)CC2)nc2ccccn12,NF-kB SEAP reporter activity,RAW-Dual [1]; [9],2.36
same,NF-kB SEAP reporter activity,RAW-Dual [1]; [10],2.42
CCc1nn(CCCN2CCN(c3cccc(Cl)c3)CC2)c(=O)n1CCOc1ccccc1.Cl,NF-kB SEAP reporter activity,RAW-Dual [1]; [10],0.878
O=c1n(CCCN2CCN(c3cccc(Cl)c3)CC2)nc2ccccn12 (library stock concentration (final ~1000-fold dilution): 10 mM),NF-kB SEAP reporter activity,RAW-Dual [3]; agonist: LPS (TLR4) 0.1 ug/mL,2.72
same,NF-kB SEAP reporter activity,RAW-Dual [3]; [6],1.65
same,NF-kB SEAP reporter activity,RAW-Dual [3]; [7],1.15
same,NF-kB SEAP reporter activity,RAW-Dual [3]; [8],1.22
Cl.O=c1n(CCCN2CCN(c3cccc(Cl)c3)CC2)nc2ccccn12 (library stock concentration (final ~1000-fold dilution): 2 mM),NF-kB SEAP reporter activity,RAW-Dual [3]; agonist: LPS (TLR4) 0.1 ug/mL,1.15
same,NF-kB SEAP reporter activity,RAW-Dual [3]; [6],1.04
same,NF-kB SEAP reporter activity,RAW-Dual [3]; [7],1.1
same,NF-kB SEAP reporter activity,RAW-Dual [3]; [8],1.37
